This is one part of a sample in which hits are shown more often than they occur.
HT1080-NT tox: qHTS for induction of synthetic lethality in tumor cells producing 2HG: qHTS for the HT-1080-NT fibrosarcoma cell line; HT-1080-NT fibrosarcoma viability, CellTiter-Glo ATP luminescence, 48 h; Potency, µM (highest dose often 46.1 µM), hits mostly cytotoxic; 1.6% of 360,000 active; AID 686970, 2013;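 further: NT is the 2HG producing partner of a matched IDH1 knockdown line; nearly all actives have a fitted effect of over 55% in size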
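750 cells/well, RPMI + 5% FBS; 2 h settle, compound pin-transfer, 48 h at 37 degrees C. CellTiter-Glo 10 min RT, luminescence. Normalized to DMSO and media-only wells.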
12-LOX inh: Primary qHTS assay for inhibitors of human arachidonate 12S-lipoxygenase (ALOX12): Round 2 | Potency, µM (titrated, usually from 108 µM), actives largely listed as inhibitors | AID 1671190, 2021 | 1.1% of 580,000 active | Polyunsaturated fatty acid lipoxygenase ALOX12 (Homo sapiens), P18054 | purified 12hLO, xylenol orange hydroperoxide absorbance
Target sequence (P18054 whole entry, looked up): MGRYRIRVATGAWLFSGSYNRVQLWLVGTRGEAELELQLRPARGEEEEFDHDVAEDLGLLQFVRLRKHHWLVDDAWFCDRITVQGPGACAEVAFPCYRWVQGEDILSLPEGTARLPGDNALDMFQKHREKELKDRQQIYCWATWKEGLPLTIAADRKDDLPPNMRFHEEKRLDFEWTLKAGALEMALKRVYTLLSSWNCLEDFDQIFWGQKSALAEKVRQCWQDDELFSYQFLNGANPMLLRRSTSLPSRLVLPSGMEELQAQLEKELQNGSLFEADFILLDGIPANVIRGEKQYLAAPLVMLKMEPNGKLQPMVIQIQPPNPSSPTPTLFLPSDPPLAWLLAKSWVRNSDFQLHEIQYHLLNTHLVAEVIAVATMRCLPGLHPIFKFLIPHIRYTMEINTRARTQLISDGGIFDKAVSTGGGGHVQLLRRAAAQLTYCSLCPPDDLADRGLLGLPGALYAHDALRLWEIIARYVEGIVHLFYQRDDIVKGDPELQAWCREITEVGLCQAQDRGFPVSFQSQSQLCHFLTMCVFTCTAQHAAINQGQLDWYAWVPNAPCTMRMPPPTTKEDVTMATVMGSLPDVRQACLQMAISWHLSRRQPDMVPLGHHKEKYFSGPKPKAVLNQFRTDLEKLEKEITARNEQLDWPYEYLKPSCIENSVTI
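Purified human 12hLO at 150 nM in 25 mM Hepes, 0.01% Triton X-100, pH 7.0, preincubated 15 min at room temperature with compound. Reaction started with 40 uM arachidonic acid, 30 min at room temperature. Hydroperoxide measured by Fe-xylenol orange, 573/405 nm absorbance ratio.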
IL1B secr inh: qHTS for Inhibitors of Inflammasome Signaling: IL-1-beta AlphaLISA Primary Screen; THP-1 LPS/ATP IL-1B secretion, AlphaLISA, 16 h; active compounds read low; activity change, % at 57.5 µM; 4.7% of 360,000 active; in the data active means activity change below about -50%; inconclusive means mostly about -30% to -49%
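THP-1 cells pretreated 1 hr with compounds (up to 57.5 uM final), then stimulated with LPS (250 ng/mL final) plus ATP (1.25 mM final); secreted IL-1B measured by AlphaLISA after 16 hr, decreased signal indicating inhibition.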
TDP1 cell noCPT: qHTS for Inhibitors of human tyrosyl-DNA phosphodiesterase 1 (TDP1): qHTS in cells in absence of CPT | DT40 Tdp1-/- hTDP1 cells, no CPT, ATP luminescence, 48 h | Potency, µM (top dose mostly 46.2 µM), usual class: inhibitors | 15% of 420,000 active; further: nearly all actives have a fitted effect of over 55% in size
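A cellular qHTS used chicken DT40 cells lacking endogenous Tdp1 but carrying stably transfected human TDP1. Compounds were applied without camptothecin, and cell growth kinetics were judged by ATP-dependent luminescence after ≥48 hr.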
TDP1 cell CPT: qHTS for Inhibitors of human tyrosyl-DNA phosphodiesterase 1 (TDP1): qHTS in cells in presence of CPT; Potency, µM (top dose mostly 46.2 µM), most hits filed as inhibitors; AID 686979, 2013; 12% of 420,000 active; chicken DT40 Tdp1-/-;hTDP1 cells + 20 nM CPT, ATP luminescence, 48 h; further: nearly all actives have a fitted effect of over 55% in size
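Cell growth measured by CellTiter-Glo luminescence after a minimum 48 h, 37 C compound exposure with 20 nM CPT in Tdp1-knockout DT40 cells stably expressing hTDP1, seeded 400/well; qHTS titration format.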
HT1080 IDH1KD tx: qHTS for induction of synthetic lethality in tumor cells producing 2HG: qHTS for the HT-1080-IDH1KD cell line | HT-1080 IDH1 knockdown viability, ATP luminescence, 48 h | 2% of 360,000 active | Potency, µM (titrated, usually from 46.1 µM), actives largely listed as cytotoxic
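CellTiter-Glo luminescence after 48 h compound exposure at 37 degrees C of IDH1-knockdown HT-1080 cells in 5% FBS RPMI. %Activity scaled between DMSO wells and cell-free media wells, with curves fitted and assigned curve classes.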
Each line names hits and unclear results; the compound was inactive in the other large screens. Unless noted, the call rests on the fitted dose curve; in most records, active means well fitted curve in the direction sought with a large enough effect; inconclusive means small, poorly fitted or top-dose-only effect, or another doubt; inactive means no such curve, though single readings can be large; an effect the other way counts as inactive or inconclusive.

CCOc1ccc2c(c1)c(N=NC(N)=S)c(O)n2C	12-LOX inh 5.01µM
CC(C)(C)CC(C)(C)NC(=O)C(C1CC1)N1C(=O)C(=O)c2ccccc21 (stereo unspecified)	none (no result: HT1080-NT tox, IL1B secr inh, TDP1 cell noCPT, TDP1 cell CPT, HT1080 IDH1KD tx)
CCc1ccccc1OCC(=O)Nc1nc(-c2cccnc2)cs1	TDP1 cell noCPT 3.3µM, TDP1 cell CPT 3.3µM, HT1080 IDH1KD tx inconclusive
CCOCCCNC(=O)C(c1ccc(C)cc1)N(Cc1ccc2c(c1)OCO2)C(=O)c1ccccc1O (stereo unspecified)	TDP1 cell noCPT 16µM, TDP1 cell CPT 23µM (no result: HT1080-NT tox, IL1B secr inh, HT1080 IDH1KD tx)
Cn1c2ccccc2c2nnc(SCC(=O)Nc3cccc(C(=O)O)c3)nc21	none
CC(C)C[C@@H](CN1CCC[C@H]1CN1C(=O)C(=O)NC[C@@H]1Cc1ccc(O)cc1)N1C[C@H](Cc2ccccc2)N(CC2CCCCCC2)C(=O)C1=O	HT1080-NT tox inconclusive, 12-LOX inh inconclusive, IL1B secr inh -91, TDP1 cell noCPT inconclusive, TDP1 cell CPT inconclusive, HT1080 IDH1KD tx inconclusive
CC(C)c1ccc(NC(=O)c2cc(S(=O)(=O)NCC3COc4ccccc4O3)ccc2F)cc1 (stereo unspecified)	HT1080-NT tox inconclusive, IL1B secr inh -68.7, TDP1 cell noCPT 18.4µM, TDP1 cell CPT 23.1µM, HT1080 IDH1KD tx inconclusive
COc1ccc2cnn(CC(=O)N3CCN(c4ccccc4F)CC3)c(=O)c2c1OC	none (no result: HT1080-NT tox, IL1B secr inh, TDP1 cell noCPT, TDP1 cell CPT, HT1080 IDH1KD tx)
Cc1cccc(N2CCN(c3ccc(C(=O)O)cc3NC(=O)c3cccc(Cl)c3)CC2C)c1 (stereo unspecified)	12-LOX inh 45µM, TDP1 cell noCPT inconclusive, TDP1 cell CPT inconclusive (no result: HT1080-NT tox, IL1B secr inh, HT1080 IDH1KD tx)
C=CCOc1ccc(/C=C(\C#N)C(=O)Nc2ccccn2)cc1OC	12-LOX inh 10µM
CCC1CN(C(=O)Nc2cc(C)cc(C)c2)c2ccccc2O1 (stereo unspecified)	TDP1 cell noCPT inconclusive, TDP1 cell CPT inconclusive (no result: HT1080-NT tox, IL1B secr inh, HT1080 IDH1KD tx)
O=S(=O)(c1ccc(OC(F)(F)F)cc1)N1CCC(O)(c2cccc(C(F)(F)F)c2)CC1	TDP1 cell noCPT inconclusive, TDP1 cell CPT inconclusive
COc1ccc2c(ccn2CC(=O)NCC2CCC(C(=O)O)CC2)c1 (stereo unspecified)	none (no result: HT1080-NT tox, IL1B secr inh, TDP1 cell noCPT, TDP1 cell CPT, HT1080 IDH1KD tx)
Cn1cc(CN2CCCCCCNC(=O)[C@@H]3CCC[C@@H]32)c2ccccc21	none (no result: HT1080-NT tox, IL1B secr inh, TDP1 cell noCPT, TDP1 cell CPT, HT1080 IDH1KD tx)
Cc1cccc(CSc2ncc(CO)n2Cc2ccc(F)cc2)c1	12-LOX inh inconclusive, TDP1 cell noCPT 16µM, TDP1 cell CPT 21µM (no result: HT1080-NT tox, IL1B secr inh, HT1080 IDH1KD tx)
O[C@H]1CC[C@@H](Cc2cc(-c3ccc(F)cc3)on2)O[C@@H]1CNCc1ccccc1Cl	none (no result: HT1080-NT tox, IL1B secr inh, TDP1 cell noCPT, TDP1 cell CPT, HT1080 IDH1KD tx)
CN(Cc1ccccc1)Cc1nc2c(n1Cc1ccccc1)C(=O)N(Cc1cccc(Cl)c1)CCN2	none (no result: HT1080-NT tox, IL1B secr inh, TDP1 cell noCPT, TDP1 cell CPT, HT1080 IDH1KD tx)
Cc1cccc(C(=O)NC(C)c2ccc(-n3ccnc3)cc2)c1C (stereo unspecified)	none
CC(=O)N1CCN(C(=O)c2cccc(S(=O)(=O)N3c4ccccc4CC3C)c2)CC1 (stereo unspecified)	none
COc1ccccc1NC(=O)Cn1nnc(C(=O)NCc2cccs2)c1N	HT1080-NT tox 2.31µM, TDP1 cell noCPT 0.461µM, TDP1 cell CPT 0.581µM, HT1080 IDH1KD tx 2.06µM
COc1ccc(C2=CC(c3ccccc3F)n3ncc(C(=O)Nc4ccc(C)cc4)c3N2)cc1 (stereo unspecified)	TDP1 cell noCPT 21µM, TDP1 cell CPT 5.2µM (no result: HT1080-NT tox, IL1B secr inh, HT1080 IDH1KD tx)
COC(=O)Cn1c(=NC(=O)c2nc3ccccc3s2)sc2cc(S(N)(=O)=O)ccc21	TDP1 cell noCPT inconclusive, TDP1 cell CPT inconclusive
Cc1[nH]c(N=Nc2ccccc2)nc1N=Nc1ccccc1	TDP1 cell noCPT 5.8µM, TDP1 cell CPT 5.8µM, HT1080 IDH1KD tx inconclusive
O=C1NC2(CCN(C(=O)c3ccccc3F)C2)Oc2ccccc21 (stereo unspecified)	none (no result: HT1080-NT tox, IL1B secr inh, TDP1 cell noCPT, TDP1 cell CPT, HT1080 IDH1KD tx)
